For 23 molecules, Potency results are on record in PubChem BioAssay (Tox21).

Inconclusive results are not listed. Where a call stands in place of a potency, no number is given. The source made the active and inactive calls. Calls follow the shape of the full dose curve.

A short description of the assay: qHTS assay for small molecule agonists of the p53 signaling pathway - cell viability (AID 651633).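 Also: p53RE-bla HCT reporter cells with a stable beta-lactamase p53 reporter; nearly all actives have a fitted effect of over 30% in size.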 The conditions noted are these: p53RE-bla HCT-116 viability, ATP luminescence, 16 h; series mostly up to 83.3 µM. An outline of the steps:
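p53RE-bla cells were treated with compound for 16 hours at 37 C. Cytotoxicity was then measured as CellTiter-Glo luminescence after 30 min at room temperature.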
For `Cn1c(N)nc2nc[nH]c2c1=O`, the Potency entry was “inactive”.

As for `CCOC(=O)CC(=O)c1cc(F)c(Cl)nc1Cl`, the Potency result was “inactive”.

Consider `Cc1cccc(C(C)(C)C)c1O`, for which the Potency result was “inactive”.

For the molecule `C=Cc1c(C)c2cc3[nH]c(cc4nc(cc5nc(cc1[nH]2)C(C)=C5CCC(=O)O)C(CCC(=O)O)=C4C)c(C)c3C=C`, the Potency entry is “inactive”.

As to `CCCCCCCCCC(=O)OCC`, the Potency result was “inactive”.

Regarding `CC(C)CCCC(C)CCO` (stereo not drawn), the Potency result was “inactive”.

With `Cc1cccc(Oc2ccccc2)c1`, the Potency entry was “inactive”.

In the case of `Nc1ccc(C(=O)Nc2ccccc2N)cc1`, the Potency entry is “inactive”.

Turning to `CC(=O)/C(C)=C/C1C(C)=CCCC1(C)C` (stereo not drawn), the Potency entry is “inactive”.

Turning to `N=C(N=C(N)N)N1CCOCC1`, the Potency result is “inactive”.

On to `CC(C)(C)c1ccc(S)cc1`, for which the Potency entry was “inactive”.

`NC(=S)N/N=C/c1cccnc1`: the Potency result was “inactive”.

For `COc1ccc2[nH]c(S(=O)Cc3ncc(C)c(OC)c3C)nc2n1` (stereo not drawn), the Potency entry was “inactive”.

For the molecule `CC1=CC(=O)/C(=C(/C)O)C(=O)O1`, the Potency entry was “inactive”.

Take `CCCCCCCCCCCCCCCC(=O)OC/C=C(C)/C=C/C=C(C)/C=C/C1=C(C)CCCC1(C)C`: the Potency result is “inactive”.

With `O=[N+]([O-])c1cc[n+]([O-])cc1`, the Potency entry was “inactive”.

Consider `CC(CN)CCCN` (stereo not drawn), for which the Potency entry is “inactive”.

For `CC(=O)NCCCS(=O)(=O)O`, the Potency result is “inactive”.

For `CC[C@]12CCCN3CCc4c(n(c5ccccc45)C(=O)C1)[C@@H]32`, the Potency result is “inactive”.

For `CCCCCCCCCO`, the Potency entry is “inactive”.

Take `CC(=O)[C@@]1(O)CC[C@H]2[C@@H]3C[C@H](C)C4=CC(=O)CC[C@]4(C)[C@H]3CC[C@@]21C`: the Potency entry is “inactive”.

Take `C=CCCCCCC`: the Potency entry was “inactive”.

Consider `CC(=O)O[C@H]1C[C@@H]2CC[C@@H]3[C@H](CC[C@@]4(C)[C@H]3C[C@H]([N+]3(C)CCCCC3)[C@@H]4OC(C)=O)[C@@]2(C)C[C@@H]1N1CCCCC1`, for which the Potency entry was “inactive”.
